KCNQ2 pot – KCNQ2 (rat) channel potentiation; B-score at 10 µM; O88943; 310,000 compounds, 0.54% hits; AID 2239; CHO-K1 KCNQ2, FluxOR thallium flux fluorescence; hits give high values;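 active = fluorescence ratio B-score at least 3 SD of library B-scores, with initial fluorescence B-score within 3 of them, cut at about 5.3 in these data; same plate scores as AID 2156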;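 also: B-score of peak minus minimum over baseline fluorescence ratio after K+ and Tl+ stimulus; positive B-score means potentiation of KCNQ2 with more thallium influx and brighter signal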
KCNQ2 inh – blocks the rat KCNQ2 potassium channel; CHO-K1 KCNQ2, FluxOR thallium flux, 20 min; hits give low values; B-score at 10 µM; 310,000 compounds, 1.1% hits; O88943;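 active = fluorescence ratio B-score at most minus 3 library SDs, with starting brightness B-score within 2 library SDs, cut at about -5.5 in these data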
Kir21 confirm – confirmation of mouse Kir2.1 potassium channel inhibitors; AID 2032; shares compounds with KCNQ2 pot; Tl flux remaining, % of negative control (hits give low values), % at 10 µM; 2,300 compounds, 41% hits; Kir2.1-expressing cells, FluxOR thallium flux fluorescence; hits give low values;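 active = Primary-screen hit whose thallium flux fell at least 3 control SD below untreated wells in both duplicates, with normal baseline fluorescence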;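 also: 0% = blank wells without stimulus and 100% = stimulated no-compound controls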
HEK293 ctr – parental HEK293 activity in Kir2.1 inhibitor counter-screen | shares compounds with KCNQ2 pot | parental HEK293 cells, FluxOR thallium flux fluorescence; 0% = unstimulated blank wells | FluxOR signal as % of negative control (100 = no effect), % at 10 µM | 2,300 compounds, 19% hits;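 active = dye signal at least 3 control SD above or below untreated wells in both duplicates, raw fluorescence within 3, either direction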;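 also: percent is based on the flux ratio of peak minus minimum fluorescence over baseline F0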
CHO-K1 ctr – parental CHO-K1 activity in KCNQ2 potentiator counter-screen. shares compounds with KCNQ2 pot. parental CHO-K1 cells, FluxOR thallium flux fluorescence; zero = vehicle mean+3SD, 100% = vehicle-minus-blank window. activity increase over 3SD of controls, % at 10 µM. 1,200 compounds, 43% hits. AID 2282;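 active = signal rise of at least 3 SD above the untreated control mean, in both duplicate wells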;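 also: counter screen of KCNQ2 potentiator hits so any rise reflects channel-independent effects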
KCNQ1 pot spec – human KCNQ1 counter-target activity of KCNQ2 potentiators. 1,200 compounds, 28% hits. activation over 3SD threshold, % at 10 µM. shares compounds with KCNQ2 pot. CHO KCNQ1 stable, FluxOR thallium flux fluorescence; beyond 3SD, as % of vehicle-control signal;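 active = fluorescence ratio rise of at least 3 SD of vehicle wells above their mean, in both replicate wells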;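 also: 0% = vehicle mean plus 3 SD and 100% = vehicle minus unstimulated blank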
KCNQ2 pot conf – rat KCNQ2 channel potentiator confirmation; 1,200 compounds, 68% hits; shares compounds with KCNQ2 pot; potentiation, less the hit threshold, % at 10 µM; AID 2287; CHO-KCNQ2 cells, FluxOR thallium flux fluorescence;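 active = fluorescence ratio rising 3 SD or more over the vehicle control mean in both replicates, plus primary screen hit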;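 also: peak minus minimum thallium fluorescence divided by baseline after K/Tl stimulus; 0% = vehicle mean plus 3 SD and 100% = vehicle minus unstimulated blank difference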
Kir2-1 sel – tests whether KCNQ2 potentiators also affect mouse Kir2.1 | shares compounds with KCNQ2 pot | HEK293 Kir2.1, FluxOR thallium flux fluorescence | activity over 3SD threshold, % at 10 µM | 1,200 compounds, 2% hits;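 active = fluorescence ratio rise of at least 3 SD above the vehicle-control mean, seen in both replicates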;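 also: 0% = vehicle mean plus 3 SD and 100% = vehicle minus no-stimulus blank window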
KCNQ2 W236L MoA – rat KCNQ2 W236L mutant potentiation by KCNQ2 potentiators | shares compounds with KCNQ2 pot | CHO KCNQ2-W236L, automated patch clamp current | current increase over 3SD of negative controls (%), hits give high values, % at 25 µM | 940 compounds, 10% hits | AID 2558;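 active = current increase at least 3 SD of the untreated controls above them in both duplicate recordings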
Target sequence (O88943 whole entry W236L, looked up): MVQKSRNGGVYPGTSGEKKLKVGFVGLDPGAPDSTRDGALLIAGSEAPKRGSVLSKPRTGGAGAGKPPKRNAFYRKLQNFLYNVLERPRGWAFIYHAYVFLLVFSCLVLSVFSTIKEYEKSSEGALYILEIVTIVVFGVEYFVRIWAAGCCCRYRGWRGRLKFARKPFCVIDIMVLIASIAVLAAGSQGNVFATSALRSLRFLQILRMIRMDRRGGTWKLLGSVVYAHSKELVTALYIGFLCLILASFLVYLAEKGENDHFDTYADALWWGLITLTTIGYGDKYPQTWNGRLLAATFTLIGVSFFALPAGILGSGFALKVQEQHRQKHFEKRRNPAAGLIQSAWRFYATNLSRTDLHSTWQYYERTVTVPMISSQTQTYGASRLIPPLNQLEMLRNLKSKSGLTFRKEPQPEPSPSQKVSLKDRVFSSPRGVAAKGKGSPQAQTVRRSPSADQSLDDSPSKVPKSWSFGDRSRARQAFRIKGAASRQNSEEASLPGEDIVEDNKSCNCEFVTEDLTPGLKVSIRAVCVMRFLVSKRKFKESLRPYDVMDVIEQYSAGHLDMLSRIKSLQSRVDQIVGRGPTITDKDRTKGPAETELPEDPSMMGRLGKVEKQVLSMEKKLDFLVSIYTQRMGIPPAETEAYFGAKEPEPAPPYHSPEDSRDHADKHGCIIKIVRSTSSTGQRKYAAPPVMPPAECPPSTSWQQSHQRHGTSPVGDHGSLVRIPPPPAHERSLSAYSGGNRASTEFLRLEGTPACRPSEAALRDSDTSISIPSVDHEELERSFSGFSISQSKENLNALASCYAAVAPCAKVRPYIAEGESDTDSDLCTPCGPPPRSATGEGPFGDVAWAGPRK
Active calls of the source: *; i = inactive; x = no result shown. Compounds with a hit are over-represented: about 1.6% of the library has one in this group of screens.

SMILES	KCNQ2 pot	KCNQ2 inh	Kir21 confirm	HEK293 ctr	others
Cc1ccc(C(=O)N2CCN(c3ccccc3)CC2)cc1S(=O)(=O)N1CCCC1	1.7	i	i	i
CCOc1ccccc1OCCCNCc1ccco1	0.12	i	x	x
Cc1nc(C)c(-c2csc(Nc3ccccn3)n2)s1	5.7*	i	i	i	CHO-K1 ctr=-14;KCNQ1 pot spec=15*;KCNQ2 pot conf=26*;Kir2-1 sel=-28;KCNQ2 W236L MoA=40%*
CCCN1CCC(NC23CC4CC(CC(C4)C2)C3)CC1	0.34	i	54%*	i
CCN1C(C(=O)Nc2cc(C)on2)=C(O)c2ccccc2S1(=O)=O	1.7	i	x	x
OCCNc1nc(Nc2ccccc2)nc2ccccc12	3.1	i	x	x
Nc1ccc(-c2nnnn2-c2ccc(N)cc2)cc1	x	i	x	x
CCc1ccccc1NC(=O)c1cc([N+](=O)[O-])ccc1N1CCOCC1	1.3	i	x	x
COc1ccc(C2N(Cc3ccccc3)CC(=O)N2/N=C(\C)c2ccccc2)cc1 (stereo unspecified)	x	i	x	x
c1ccc2c(c1)nc(NCc1ccc3c(c1)OCO3)n2CCN1CCOCC1	x	i	x	x
Oc1ccc(/C=N/n2c(C3CCCCC3)n[nH]c2=S)c(O)c1	x	i	x	x
CCN(CC)c1ccc(Nc2nc(N3CCOCC3)c3ccccc3n2)cc1	x	i	x	x
O=C(NCc1ccc2c(c1)OCO2)C1CCN(S(=O)(=O)c2cccs2)CC1	1.1	i	x	x
COc1cccc(OCc2cc(C(=O)NCC3CCCCC3)no2)c1	x	i	x	x
CCCN(CCC)CC(O)Cn1cc(/C=C/C(=O)c2cccs2)c2ccccc21 (stereo unspecified)	x	i	x	x
Cc1nc(N2CCN(C)CC2)c2c(C)c(C(=O)Nc3ccc(C)c(F)c3)sc2n1	x	i	64%*	i
Cc1onc(-c2ccccc2Cl)c1C(=O)OCC(=O)Nc1ccc2c(c1)OCO2	8*	i	i	i	CHO-K1 ctr=3.4*;KCNQ1 pot spec=0.5*;KCNQ2 pot conf=-14;Kir2-1 sel=-37;KCNQ2 W236L MoA=i
CC(CCc1ccco1)N(C)S(=O)(=O)c1csc(C(N)=O)c1 (stereo unspecified)	0.17	i	x	x
COc1ccc2cc(CCNC(=O)c3ccc(S(=O)(=O)N4CCCC4)cc3)c(=O)[nH]c2c1	1.2	i	x	x
CN(C)CCNC(=O)CCn1nc(-c2ccc(Cl)cc2)ccc1=O	0.85	i	x	x
OC1CCCN(Cc2ccc3ccc4cccc5ccc2c3c45)C1 (stereo unspecified)	x	i	48%*	i
Cc1ccc(C(=O)O)cc1N=Cc1cc(Br)cc(Br)c1O	10*	i	i	i	CHO-K1 ctr=-20;KCNQ1 pot spec=-21;KCNQ2 pot conf=31*;Kir2-1 sel=-21;KCNQ2 W236L MoA=i
COCCN(C(=O)c1ccc(OC2CCN(S(=O)(=O)N(C)C)CC2)cc1)C(C)C	1.8	i	x	x
Cc1ccccc1NC(=O)CCC(=O)N/N=C/c1ccncc1	1.1	i	x	x
Cc1cc(NC(=O)Nc2ccccc2F)ccc1Br	0.06	i	x	x
SMILES	KCNQ2 pot	KCNQ2 inh	Kir21 confirm	HEK293 ctr	others
CC1=NNC(=O)C1C(c1ccccc1)C1C(=O)NN=C1C (stereo unspecified)	0.42	i	x	x
CCc1cc(C(=O)O)c(NC(=O)c2cc(OC)c(OC)c(OC)c2)s1	0.63	i	x	x
COc1ccc(C(=O)N2CCN(Cc3nc(CC4CC4)no3)CC2)cc1	x	i	x	x
O=C(CN1CCCc2ccccc21)NCCc1ccc(F)cc1	x	i	46%*	i
Brc1ccc2c(c1)CN1CCCC1=N2	x	i	x	x
CCc1nc2ccc(C(=O)NC3CCC(C)CC3)cc2nc1CC (stereo unspecified)	1.4	i	x	x
O=C(Nc1cc(Cl)ccc1C(=O)O)c1ccc(CN2C(=O)c3ccccc3C2=O)cc1	1.7	i	x	x
COc1ccc(CC(=O)NNC(=O)COc2ccc(Br)cc2C)cc1OC	x	i	x	x
CCOc1ccccc1N(C(=O)c1ccccc1Cl)C1=NC(C)(C)CS1	x	i	x	x
CN(C)CCNC(=O)c1cc2c(s1)-c1ccc(Cl)cc1SC2	-7.6	-7.6*	i	i
CNC[C@@H](CC1CCCCC1)NC[C@H](CC(C)C)NCCc1cccc(C(F)(F)F)c1	x	i	28%*	i
CCCC1=C(C(=O)OCC)C(c2ccc(N(C)C)cc2)n2ncnc2N1 (stereo unspecified)	0.52	i	x	x
CCOC(=O)CSc1cc(CS(=O)c2ccc(Cl)cc2)nc(-c2ccccc2)n1 (stereo unspecified)	x	i	x	x
CCOc1ccc(CNC(=O)CN2C(=O)CSc3ccc(S(=O)(=O)N4CCOCC4)cc32)cc1OC	0.43	i	x	x
COc1ccc(CCNC(=O)COc2cccc3c2OC(C)(C)C3)cc1OC	x	i	52%*	i
O=C(NN1CC(C(=O)OCc2ccc(Cl)cc2Cl)CC1=O)c1ccccc1 (stereo unspecified)	19*	i	i	i	CHO-K1 ctr=-22;KCNQ1 pot spec=68*;KCNQ2 pot conf=74*;Kir2-1 sel=-31;KCNQ2 W236L MoA=i
COc1cc(C2C3=C(CC(C)(C)CC3=O)N(C)C3=C2C(=O)CC(C)(C)C3)cc(Br)c1O	x	i	x	x
CC(Cc1ccc(O)c(O)c1)C(C)Cc1ccc(O)c(O)c1 (stereo unspecified)	x	i	18%*	56%*
Cc1cc(C(F)F)n2ncc(C(=O)N3CCc4ccccc4C3)c2n1	0.89	i	x	x
CNCc1ccccc1Sc1ccc(O)c(O)c1	x	i	39%*	i
CCc1ccccc1N(CC(=O)N1CCc2ccccc2C1)S(C)(=O)=O	0.01	i	x	x
CCOC(=O)Cn1nc(-c2ccccc2)nc1-c1ccccc1	x	i	x	x
O=C1C=CC(=O)C(C2=C3C(=O)N(CCc4ccccc4)CC(=O)N3CCC2)=C1	0.29	i	69%*	69%*
CN1C(=O)/C(=N\OC(=O)c2cccc3ccccc23)c2ccccc21	5.4*	i	i	i	CHO-K1 ctr=-16;KCNQ1 pot spec=-12;KCNQ2 pot conf=-19;Kir2-1 sel=-36
CCOC(=O)c1ccc(NC(=S)N2CCSC2c2ccc(Br)cc2)cc1 (stereo unspecified)	0.43	i	x	x
NS(=O)(=O)c1ccc(CCNCc2ccccc2OCc2ccc(Cl)cc2)cc1	4.3	i	44%*	i
CC(Nc1ccc(Cl)cc1)c1cc(Cl)ccc1O (stereo unspecified)	4.2	i	59%*	i

Compound activity (PubChem BioAssay)
